Laboratory results published in PubChem BioAssay (EPA / NIEHS).
Active and inactive are the calls of the source. How the source made its calls: active means hit-call score of the fitted dose curve at least 0.9, where 1 is the maximum; inactive means score below 0.9.

Tested on: not listed separately
Test: ATG_Sox_CIS: Attagene CIS-FACTORIAL HepG2 Assay for human SRY-box transcription factor (SOX) (AID 2282960)
Conditions: HepG2 Attagene cis-factorial SOX reporter, mRNA; actives raise or lower the signal
How it was run: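 Fluorescence-labelled cDNA fragments from reporter transcripts, sized by CE, give the signal. Cells: HepG2, transiently transfected with cis-regulated reporter units. Exposure 24 h; DMSO negative control; bidirectional curve fitting.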

**Q.** For Nc1ccc(S(=O)(=O)Nc2nccs2)cc1, which outcome is on record?
**A.** inactive

**Q.** Which outcome does the source give for C=C(C)C(=O)OCC(F)(F)C(F)(F)C(F)(F)F here?
**A.** inactive

**Q.** For O=P(O)(O)OCCC(F)(F)C(F)(F)C(F)(F)C(F)(F)C(F)(F)C(F)(F)F, which outcome is on record?
**A.** inactive

**Q.** With CC(=O)Nc1ccc(N=Nc2cc(C)ccc2O)cc1 as the compound, how does the outcome read?
**A.** inactive

**Q.** With FC(F)(F)C(F)(F)C(F)(F)C(F)(F)CCI as the compound, how does the outcome read?
**A.** inactive

**Q.** For CCc1c(Br)c(Br)c(Br)c(Br)c1Br, which outcome is on record?
**A.** inactive

**Q.** For CC(C)(C)c1ccc(OC2CCCCC2O)cc1 (stereo not given), which outcome is on record?
**A.** inactive

**Q.** With CC(C)OC(=O)c1ccccc1C(=O)OC(C)C as the compound, how does the outcome read?
**A.** inactive

**Q.** For OC[C@@H](O)[C@@H](O)[C@H](O)[C@@H](O)CO, which outcome is on record?
**A.** inactive

**Q.** With CN(C)Cc1ccccc1O as the compound, how does the outcome read?
**A.** inactive

**Q.** With CCc1ccc(C(c2ccc(CC)cc2)C(Cl)Cl)cc1 as the compound, how does the outcome read?
**A.** inactive

**Q.** With CC(C)c1ccccc1N as the compound, how does the outcome read?
**A.** inactive

**Q.** Which outcome does the source give for C1COCCN1 here?
**A.** inactive

**Q.** Which outcome does the source give for COC(=O)CCC(F)(F)C(F)(F)C(F)(F)C(F)(F)F here?
**A.** inactive

**Q.** For C=CC(=O)OCC(F)(F)C(F)(F)C(F)(F)C(F)(F)C(F)(F)C(F)(F)C(F)(F)F, which outcome is on record?
**A.** inactive

**Q.** With O=S(=O)(O)c1ccc2ccccc2c1 as the compound, how does the outcome read?
**A.** inactive

**Q.** With CCCCC(CC)COP(=O)(O)OCC(CC)CCCC (stereo not given) as the compound, how does the outcome read?
**A.** inactive

**Q.** With COC(=O)C1CCC(C(=O)OC)CC1 (stereo not given) as the compound, how does the outcome read?
**A.** inactive

**Q.** Which outcome does the source give for Nc1cc(Cl)c(N)c(Cl)c1 here?
**A.** inactive

**Q.** For O=C(O)C(F)(F)C(F)(F)OC(F)(F)F, which outcome is on record?
**A.** inactive

**Q.** Which outcome does the source give for CC(C)=CCCC(C)CCOC(=O)C(C)C (stereo not given) here?
**A.** inactive

**Q.** For N=C(N)C(F)(F)C(F)(F)C(F)(F)C(F)(F)C(F)(F)C(F)(F)C(F)(F)F, which outcome is on record?
**A.** inactive

**Q.** Which outcome does the source give for O=C(Cl)C(F)(F)C(F)(F)C(F)(F)C(F)(F)C(F)(F)C(F)(F)C(F)(F)C(F)(F)F here?
**A.** inactive

**Q.** With C=CC(F)(F)C(F)(F)C(F)(F)C(F)(F)C(F)(F)C(F)(F)C(F)(F)C(F)(F)F as the compound, how does the outcome read?
**A.** inactive

**Q.** With CS(C)(=O)=O as the compound, how does the outcome read?
**A.** inactive

**Q.** For O=C(O)C(F)(F)C(F)(F)C(F)(F)C(F)(F)C(F)(F)C(F)(F)C(F)(F)C(F)(F)C(F)(F)C(F)(F)C(F)(F)C(F)(F)F, which outcome is on record?
**A.** inactive

**Q.** Which outcome does the source give for O=C(O)C(F)(F)C(F)(F)C(F)(F)C(F)(F)F here?
**A.** inactive

**Q.** For Cc1ccc(S(=O)(=O)OCC(F)(F)C(F)(F)C(F)(F)C(F)(F)C(F)(F)C(F)F)cc1, which outcome is on record?
**A.** inactive

**Q.** Which outcome does the source give for Cc1ccc(S(=O)(=O)NCl)cc1 here?
**A.** inactive

**Q.** For C=C(C)C(=O)OCC(F)(F)C(F)(F)C(F)(F)C(F)(F)C(F)(F)C(F)(F)C(F)(F)F, which outcome is on record?
**A.** inactive

**Q.** Which outcome does the source give for FC(F)(F)C(F)(F)C(F)(F)C(F)(F)C(F)(F)C(F)(F)CCS here?
**A.** inactive

**Q.** With CCCCCC=O as the compound, how does the outcome read?
**A.** inactive

**Q.** With CCCCCCCCC(F)(F)C(F)(F)C(F)(F)C(F)(F)C(F)(F)C(F)(F)F as the compound, how does the outcome read?
**A.** inactive

**Q.** Which outcome does the source give for Cc1cc(C)cc(O)c1 here?
**A.** inactive

**Q.** Which outcome does the source give for O=S(=O)(OCCOC(F)(F)F)C(F)(F)F here?
**A.** inactive

Target: Transcription factor Sp1 (Homo sapiens) (UniProt P08047)
Sequence (P08047 whole entry, looked up): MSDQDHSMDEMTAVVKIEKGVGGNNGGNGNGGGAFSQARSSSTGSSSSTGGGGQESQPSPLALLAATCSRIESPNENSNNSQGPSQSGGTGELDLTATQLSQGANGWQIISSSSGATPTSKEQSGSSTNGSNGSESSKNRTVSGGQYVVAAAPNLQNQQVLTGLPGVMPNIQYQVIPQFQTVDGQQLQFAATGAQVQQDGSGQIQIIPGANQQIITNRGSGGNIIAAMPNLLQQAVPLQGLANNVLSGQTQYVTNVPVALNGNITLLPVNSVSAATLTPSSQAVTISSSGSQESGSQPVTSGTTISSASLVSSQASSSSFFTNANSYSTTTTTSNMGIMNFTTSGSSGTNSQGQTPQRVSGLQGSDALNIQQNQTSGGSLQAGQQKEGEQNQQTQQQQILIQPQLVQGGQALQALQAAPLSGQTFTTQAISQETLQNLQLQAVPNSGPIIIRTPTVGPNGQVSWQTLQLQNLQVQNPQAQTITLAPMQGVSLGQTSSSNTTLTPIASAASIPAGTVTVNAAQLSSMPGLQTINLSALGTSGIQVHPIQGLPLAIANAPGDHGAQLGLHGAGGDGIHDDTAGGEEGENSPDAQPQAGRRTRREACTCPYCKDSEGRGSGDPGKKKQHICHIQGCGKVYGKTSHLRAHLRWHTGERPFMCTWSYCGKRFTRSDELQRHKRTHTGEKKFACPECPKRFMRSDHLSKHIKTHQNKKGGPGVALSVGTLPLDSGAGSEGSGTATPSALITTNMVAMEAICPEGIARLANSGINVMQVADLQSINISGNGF
Test: ATG_Sp1_CIS: Attagene CIS-FACTORIAL HepG2 Assay for human Specificity Protein 1 (Sp1) (AID 2282961)
Conditions: HepG2 Sp1 cis-reporter transcription, actives raise or lower the signal
How it was run: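 Chemicals are dosed onto HepG2 cells transfected with multiple cis-promoter reporter constructs, and after 24 h reporter RNA is reverse-transcribed, PCR-amplified and resolved by capillary electrophoresis for fluorescence quantitation; activity is scored up or down against DMSO.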

**Q.** With Nc1ccc(S(=O)(=O)Nc2nccs2)cc1 as the compound, how does the outcome read?
**A.** inactive

**Q.** Which outcome does the source give for C=C(C)C(=O)OCC(F)(F)C(F)(F)C(F)(F)F here?
**A.** inactive

**Q.** With O=P(O)(O)OCCC(F)(F)C(F)(F)C(F)(F)C(F)(F)C(F)(F)C(F)(F)F as the compound, how does the outcome read?
**A.** inactive

**Q.** For CC(=O)Nc1ccc(N=Nc2cc(C)ccc2O)cc1, which outcome is on record?
**A.** inactive

**Q.** With FC(F)(F)C(F)(F)C(F)(F)C(F)(F)CCI as the compound, how does the outcome read?
**A.** inactive

**Q.** With CCc1c(Br)c(Br)c(Br)c(Br)c1Br as the compound, how does the outcome read?
**A.** inactive

**Q.** For CC(C)(C)c1ccc(OC2CCCCC2O)cc1 (stereo not given), which outcome is on record?
**A.** inactive

**Q.** With CC(C)OC(=O)c1ccccc1C(=O)OC(C)C as the compound, how does the outcome read?
**A.** inactive

**Q.** For OC[C@@H](O)[C@@H](O)[C@H](O)[C@@H](O)CO, which outcome is on record?
**A.** inactive

**Q.** Which outcome does the source give for CN(C)Cc1ccccc1O here?
**A.** inactive

**Q.** Which outcome does the source give for CCc1ccc(C(c2ccc(CC)cc2)C(Cl)Cl)cc1 here?
**A.** inactive

**Q.** For CC(C)c1ccccc1N, which outcome is on record?
**A.** inactive

**Q.** For C1COCCN1, which outcome is on record?
**A.** inactive

**Q.** With COC(=O)CCC(F)(F)C(F)(F)C(F)(F)C(F)(F)F as the compound, how does the outcome read?
**A.** inactive

**Q.** Which outcome does the source give for C=CC(=O)OCC(F)(F)C(F)(F)C(F)(F)C(F)(F)C(F)(F)C(F)(F)C(F)(F)F here?
**A.** inactive

**Q.** Which outcome does the source give for O=S(=O)(O)c1ccc2ccccc2c1 here?
**A.** inactive

**Q.** For CCCCC(CC)COP(=O)(O)OCC(CC)CCCC (stereo not given), which outcome is on record?
**A.** inactive

**Q.** For COC(=O)C1CCC(C(=O)OC)CC1 (stereo not given), which outcome is on record?
**A.** inactive

**Q.** For Nc1cc(Cl)c(N)c(Cl)c1, which outcome is on record?
**A.** inactive

**Q.** With O=C(O)C(F)(F)C(F)(F)OC(F)(F)F as the compound, how does the outcome read?
**A.** inactive

**Q.** For CC(C)=CCCC(C)CCOC(=O)C(C)C (stereo not given), which outcome is on record?
**A.** inactive

**Q.** With N=C(N)C(F)(F)C(F)(F)C(F)(F)C(F)(F)C(F)(F)C(F)(F)C(F)(F)F as the compound, how does the outcome read?
**A.** inactive

**Q.** With O=C(Cl)C(F)(F)C(F)(F)C(F)(F)C(F)(F)C(F)(F)C(F)(F)C(F)(F)C(F)(F)F as the compound, how does the outcome read?
**A.** inactive

**Q.** Which outcome does the source give for C=CC(F)(F)C(F)(F)C(F)(F)C(F)(F)C(F)(F)C(F)(F)C(F)(F)C(F)(F)F here?
**A.** inactive

**Q.** For CS(C)(=O)=O, which outcome is on record?
**A.** inactive

**Q.** Which outcome does the source give for O=C(O)C(F)(F)C(F)(F)C(F)(F)C(F)(F)C(F)(F)C(F)(F)C(F)(F)C(F)(F)C(F)(F)C(F)(F)C(F)(F)C(F)(F)F here?
**A.** inactive

**Q.** Which outcome does the source give for O=C(O)C(F)(F)C(F)(F)C(F)(F)C(F)(F)F here?
**A.** inactive

**Q.** For Cc1ccc(S(=O)(=O)OCC(F)(F)C(F)(F)C(F)(F)C(F)(F)C(F)(F)C(F)F)cc1, which outcome is on record?
**A.** inactive

**Q.** Which outcome does the source give for Cc1ccc(S(=O)(=O)NCl)cc1 here?
**A.** inactive

**Q.** With C=C(C)C(=O)OCC(F)(F)C(F)(F)C(F)(F)C(F)(F)C(F)(F)C(F)(F)C(F)(F)F as the compound, how does the outcome read?
**A.** inactive

**Q.** With FC(F)(F)C(F)(F)C(F)(F)C(F)(F)C(F)(F)C(F)(F)CCS as the compound, how does the outcome read?
**A.** inactive

**Q.** With CCCCCC=O as the compound, how does the outcome read?
**A.** inactive

**Q.** For CCCCCCCCC(F)(F)C(F)(F)C(F)(F)C(F)(F)C(F)(F)C(F)(F)F, which outcome is on record?
**A.** inactive

**Q.** For Cc1cc(C)cc(O)c1, which outcome is on record?
**A.** inactive

**Q.** For O=S(=O)(OCCOC(F)(F)F)C(F)(F)F, which outcome is on record?
**A.** inactive
